Laboratory results reported in the supplement of paper PMC6089552.
Out of some 3,200 compounds screened, about 300 (9.4%) showed activity. This excerpt belongs to a sample that is enriched for actives. Values without a mark were called inactive.

Tested on: A673/TR/shEF
Test: cell viability (LOESS-normalised, relative to median of negative controls) (log2 ratio); higher = more viable cells (less compound effect), active = hit call of the paper (over 3 MAD below the median)
Conditions: treatment time: 72 h
Procedure, shortened: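 For three days, A673/TR/shEF Ewing sarcoma cells in 384-well plates (1,500 per well) were treated with library compounds at two or more concentrations or with DMSO controls, after doxycycline had been added or withheld 24 h beforehand to induce EWS-FLI1 shRNA knockdown. Viability was read by CellTiter-Glo luminescence on an Envision reader. The data were LOESS-corrected per plate, divided by the median of negative controls and log2-transformed.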

[1] = 0.25 µM, library screen: screen2, EWS-FLI1 expression: high (no doxycycline)
[2] = 0.25 µM, library screen: screen2, EWS-FLI1 expression: low (doxycycline-induced shRNA knockdown)
[3] = 2.5 µM, library screen: screen2, EWS-FLI1 expression: high (no doxycycline)
[4] = 2.5 µM, library screen: screen2, EWS-FLI1 expression: low (doxycycline-induced shRNA knockdown)
[5] = 0.25 µM, library screen: screen1, EWS-FLI1 expression: high (no doxycycline)
[6] = 0.25 µM, library screen: screen1, EWS-FLI1 expression: low (doxycycline-induced shRNA knockdown)
[7] = 2.5 µM, library screen: screen1, EWS-FLI1 expression: high (no doxycycline)
[8] = 2.5 µM, library screen: screen1, EWS-FLI1 expression: low (doxycycline-induced shRNA knockdown)

NCCCP(=O)(O)O
cell viability (log2) [1]: 0.138 | cell viability (log2) [2]: 0.0766 | cell viability (log2) [3]: 0.114 | cell viability (log2) [4]: 0.116

O=C1C=CC(=O)c2c(O)cccc21
cell viability (log2) (0.025 µM, library screen: screen2, EWS-FLI1 expression: high (no doxycycline)): 0.123 | cell viability (log2) (0.025 µM, library screen: screen2, EWS-FLI1 expression: low (doxycycline-induced shRNA knockdown)): 0.0947 | cell viability (log2) [5]: 0.185 | cell viability (log2) [6]: 0.0663 | cell viability (log2) [1]: 0.0843 | cell viability (log2) [2]: 0.00401 | cell viability (log2) [7]: 0.153 | cell viability (log2) [8]: 0.0956 | cell viability (log2) [3]: 0.273 | cell viability (log2) [4]: 0.125 | cell viability (log2) (25 µM, library screen: screen2, EWS-FLI1 expression: high (no doxycycline)): -0.0924 (active) | cell viability (log2) (25 µM, library screen: screen2, EWS-FLI1 expression: low (doxycycline-induced shRNA knockdown)): -0.0926 (active)

CCCCCCC(C)(C)c1ccc([C@H]2C[C@@H](O)CC[C@H]2CCCO)c(O)c1
cell viability (log2) [1]: 0.0289 | cell viability (log2) [2]: 0.103 | cell viability (log2) [3]: 0.129 | cell viability (log2) [4]: 0.122

CCc1cccc(C)c1N(C(=O)CCl)C(C)COC (stereo not given)
cell viability (log2) [5]: 0.0561 | cell viability (log2) [6]: 0.0711 | cell viability (log2) [7]: 0.0898 | cell viability (log2) [8]: 0.0634

CCCC(C)(COC(N)=O)COC(=O)NC(C)C (stereo not given)
cell viability (log2) [5]: 0.0415 | cell viability (log2) [6]: 0.112 | cell viability (log2) [1]: 0.196 | cell viability (log2) [2]: 0.0672 | cell viability (log2) [7]: 0.137 | cell viability (log2) [8]: 0.151 | cell viability (log2) [3]: -0.0715 (active) | cell viability (log2) [4]: 0.121

C[N+]1=Cc2cc3c(cc2CC1)OCO3
cell viability (log2) [5]: 0.0752 | cell viability (log2) [6]: 0.0244 | cell viability (log2) [7]: 0.15 | cell viability (log2) [8]: 0.0111

COc1ccc([C@H]2Oc3c(I)c(OC)cc(OC)c3C[C@@H]2O)cc1OC
cell viability (log2) [5]: -0.0318 | cell viability (log2) [6]: 0.027 | cell viability (log2) [7]: 0.0859 | cell viability (log2) [8]: 0.059

N#C/C(=C\c1ccc(O)cc1)C(=O)O
cell viability (log2) [5]: 0.0465 | cell viability (log2) [6]: 0.0904 | cell viability (log2) [7]: 0.146 | cell viability (log2) [8]: 0.0788

C[C@@H](N)Cc1cnc[nH]1
cell viability (log2) [1]: 0.0946 | cell viability (log2) [2]: 0.0207 | cell viability (log2) [3]: 0.146 | cell viability (log2) [4]: 0.00233

OC[C@H]1O[C@@H](n2cnc3cc(Cl)c(Cl)cc32)[C@H](O)[C@@H]1O
cell viability (log2) (0.025 µM, library screen: screen1, EWS-FLI1 expression: high (no doxycycline)): 0.182 | cell viability (log2) (0.025 µM, library screen: screen1, EWS-FLI1 expression: low (doxycycline-induced shRNA knockdown)): -0.067 | cell viability (log2) [5]: 0.227 | cell viability (log2) [6]: 0.0134 | cell viability (log2) [7]: -0.183 (active) | cell viability (log2) [8]: 0.128 | cell viability (log2) (25 µM, library screen: screen1, EWS-FLI1 expression: high (no doxycycline)): -0.16 (active) | cell viability (log2) (25 µM, library screen: screen1, EWS-FLI1 expression: low (doxycycline-induced shRNA knockdown)): 0.0669

Cc1cc([C@@H]2CCCN2C)on1
cell viability (log2) [1]: 0.0967 | cell viability (log2) [2]: 0.135 | cell viability (log2) [3]: 0.0205 | cell viability (log2) [4]: 0.0708

CN1CC[C@]2(CCN3CCc4c(oc5ccccc45)[C@@H]3C2)N(C)C1=O
cell viability (log2) [1]: 0.195 | cell viability (log2) [2]: 0.0926 | cell viability (log2) [3]: 0.114 | cell viability (log2) [4]: 0.114

CCCCN(CC)c1c([N+](=O)[O-])cc(C(F)(F)F)cc1[N+](=O)[O-]
cell viability (log2) [5]: 0.116 | cell viability (log2) [6]: 0.132 | cell viability (log2) [7]: 0.0478 | cell viability (log2) [8]: 0.194

ClC1=C(Cl)C2(Cl)C3C(Cl)C=CC3C1(Cl)C2(Cl)Cl (stereo not given)
cell viability (log2) [5]: 0.152 | cell viability (log2) [6]: 0.0412 | cell viability (log2) [7]: 0.0862 | cell viability (log2) [8]: 0.0598

CC(C)N1C(=O)c2ccccc2NS1(=O)=O
cell viability (log2) [5]: 0.113 | cell viability (log2) [6]: 0.086 | cell viability (log2) [7]: 0.0391 | cell viability (log2) [8]: 0.0775

C/C=C(/C)C(=O)O[C@H]1C(C)=C2[C@H]([C@@H]1OC(=O)CCCCCCC)[C@@](C)(OC(C)=O)C[C@H](OC(=O)CCC)[C@@]1(O)[C@H]2OC(=O)[C@@]1(C)O
cell viability (log2) [1]: -3.16 (active) | cell viability (log2) [2]: -2.76 (active) | cell viability (log2) [3]: -3.49 (active) | cell viability (log2) [4]: -2.81 (active)

CN1C(=O)CN=C(c2ccccc2)c2cc(Cl)ccc21
cell viability (log2) [5]: 0.0871 | cell viability (log2) [6]: 0.0866 | cell viability (log2) [7]: 0.123 | cell viability (log2) [8]: 0.0545

C[C@]12CC[C@H]3[C@@H](CCC4=CC(=O)CC[C@@]43C)[C@@H]1CC[C@@H]2O
cell viability (log2) [5]: 0.0751 | cell viability (log2) [6]: -0.0159 | cell viability (log2) [7]: 0.0937 | cell viability (log2) [8]: -0.0498

O=c1cccc2n1CC1CC2CN2CCCCC12 (stereo not given)
cell viability (log2) [5]: 0.16 | cell viability (log2) [6]: 0.0123 | cell viability (log2) [7]: 0.153 | cell viability (log2) [8]: 0.0958

NCCc1cc(O)c(O)cc1O
cell viability (log2) [5]: 0.0637 | cell viability (log2) [6]: 0.155 | cell viability (log2) [7]: 0.144 | cell viability (log2) [8]: 0.129

CC(=O)OCC1=C(C(=O)O)N2C(=O)[C@@H](NC(=O)CCC[C@@H](N)C(=O)O)[C@H]2SC1
cell viability (log2) [1]: 0.263 | cell viability (log2) [2]: 0.114 | cell viability (log2) [3]: 0.155 | cell viability (log2) [4]: 0.174
